From PubChem BioAssay AID602123 (The Scripps Research Institute Molecular Screening Center, 2011)
Hit rate of the full screen: of about 360,000 compounds, about 1,500 (0.42%) were called active. For the sample, actives were picked, then their nearest neighbours and some compounds at random. Values without a mark were called inactive. No stated cut-off is given here; in the data, active means inhibition above about 13% (passing the limit was not always enough); inactive means the rest.

What follows are compounds tested against Lon protease (Escherichia coli (strain K12)) (UniProt P0A9M0) (assay: E. coli eLon protease inhibition – biochemical, fluorescence polarization, primary screen (AID 602123;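 further: 0% = enzyme with probe and DMSO and 100% = no enzyme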)). Settings: purified E. coli Lon protease, at 7.94 µM, stronger effect = higher value.
Sequence of Lon protease (Escherichia coli (strain K12)) (P0A9M0 whole entry, looked up): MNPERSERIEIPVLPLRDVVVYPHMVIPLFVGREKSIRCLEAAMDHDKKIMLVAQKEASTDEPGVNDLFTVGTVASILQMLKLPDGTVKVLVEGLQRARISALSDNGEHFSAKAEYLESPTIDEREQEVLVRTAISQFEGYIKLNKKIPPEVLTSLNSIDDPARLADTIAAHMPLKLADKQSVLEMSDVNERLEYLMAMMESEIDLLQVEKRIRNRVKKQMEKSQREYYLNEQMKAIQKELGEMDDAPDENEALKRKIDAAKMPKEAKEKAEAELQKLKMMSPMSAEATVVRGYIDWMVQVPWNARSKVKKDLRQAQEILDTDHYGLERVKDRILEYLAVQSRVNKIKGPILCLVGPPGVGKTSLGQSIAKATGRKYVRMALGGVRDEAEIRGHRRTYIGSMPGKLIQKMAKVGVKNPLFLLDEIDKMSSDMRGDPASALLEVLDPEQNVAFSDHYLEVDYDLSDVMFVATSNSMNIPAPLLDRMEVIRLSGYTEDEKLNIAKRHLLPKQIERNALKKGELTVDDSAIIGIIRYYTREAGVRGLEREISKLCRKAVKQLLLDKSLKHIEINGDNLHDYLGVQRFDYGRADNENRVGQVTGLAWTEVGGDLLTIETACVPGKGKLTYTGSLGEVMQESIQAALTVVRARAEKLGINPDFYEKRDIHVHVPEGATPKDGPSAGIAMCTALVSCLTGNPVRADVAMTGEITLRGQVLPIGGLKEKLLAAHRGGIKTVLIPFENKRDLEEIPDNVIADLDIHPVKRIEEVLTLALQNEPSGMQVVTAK

Structure (SMILES) | inhibition
C/C(=N\NC(=O)CCn1nc(C)cc1C)C(C)(C)C | -2.11%
Cc1ccc(C=O)c([B-](F)(F)F)c1 | -1.79%
O=C1C2C3C=CC(C4CC34)C2C(=O)N1/N=C/c1ccc(-c2ccccc2[N+](=O)[O-])o1 (stereo not given) | 15.8% (active)
CC(C)Cc1ccc(-c2cc3nc(NCc4cccc(Cl)c4)ccn3n2)cc1 | -0.63%
CC1(C)OC(=O)C(=CSc2ccc(C(C)(C)C)cc2)C(=O)O1 | -7.26%
COc1ccc(C)cc1NC(=O)CCS(=O)(=O)c1cccc2nonc12 | -0.09%
CCN(CC(=O)Nc1ccc2c(c1)OCO2)S(=O)(=O)c1ccccc1 | 7.87%
CCC(C)c1ccc(NC(=S)NCc2ccccn2)cc1 (stereo not given) | 0.44%
Cc1cc(OCCN2CCCC2)cc(C(C)C)c1 | 3.29%
O=S(=O)(NCc1ccccn1)c1ccc(Br)s1 | -5.95%
COc1cccc(N(CC(=O)NCc2ccccc2)C(=O)CCC(=O)Nc2nccs2)c1 | -5.92%
O=C(C1CCN(S(=O)(=O)Cc2ccccc2)CC1)N1CCCc2ccccc21 | -0.35%
Cc1nc(N)sc1-c1ccccc1 | -2.59%
CC1(C)CC(N2CCN(C(c3ccccc3)c3ccccc3)CC2)=CC(=[N+]2CCCCC2)C1 | -3.99%
CCOC(=O)Cn1c(SC)nc2sc3c(c2c1=O)CC(C)(C)OC3 | -4.5%
COc1ccc(CCNC(=O)Cn2c(=O)n(CC3CCCO3)c(=O)c3ccccc32)cc1OC (stereo not given) | -3.69%
Cc1[nH]c2ccccc2c1CCN(Cc1cccs1)C(=S)NC(C)(C)C | -6.78%
COc1ccc(C(=O)NC(C)CCc2ccccc2)c(OC)c1 (stereo not given) | 35.8% (active)
O=C(NCCc1ccco1)C(=O)NCCC1CCCCN1S(=O)(=O)c1ccccc1 (stereo not given) | 0.36%
O=C1NC[C@@H](CCCCN2CCN(CCc3ccc(O)cc3)C(=O)C2=O)N(CC2CCCCC2)C1=O | -2.96%
COc1cc(C(=O)NCc2ccc3c(c2)cc(C)n3C)cc(OC)c1OC | 24.5% (active)
COC(=O)c1ccc2nc(-c3ccc(F)cc3)c(Cc3ccc(C)cc3)n2c1 | -5.56%
Oc1ccc2ccccc2c1N=Nc1nccs1 | 43.2% (active)
CCc1ccc(NC(=O)C(=O)N/N=C(\C)CC(=O)NCCOC)cc1 | 28.6% (active)
Cc1cc(Br)cn2c(Cc3ccsc3)c(-c3ccc(C#N)cc3)nc12 | 50.3% (active)
